Results published in ChEMBL document CHEMBL3988442, “University of Dundee, Small-Polar-MMV Screening Library” (2021).
For some of these results: Results with a measured potency or affinity are listed apart.

What was measured:
Set-up in all cases: scale not given: direction of the effect not stated beside the values
[1] = target: Protein translocase subunit SecA (Escherichia coli (strain K12)) (UniProt P10408); assay: Assay to Identify E. coli SecA ATPase Inhibitors; format: functional; details: 30 µM
[2] = target: T1, Ubiquitin-activating enzyme e1, putative (Leishmania donovani (strain BPK282A1)) (UniProt E9BSI1); assay: Leishmania donovani Ubiquitin Activating Enzyme (LdE1); format: functional; details: 30 µM
T1 sequence (whole entry): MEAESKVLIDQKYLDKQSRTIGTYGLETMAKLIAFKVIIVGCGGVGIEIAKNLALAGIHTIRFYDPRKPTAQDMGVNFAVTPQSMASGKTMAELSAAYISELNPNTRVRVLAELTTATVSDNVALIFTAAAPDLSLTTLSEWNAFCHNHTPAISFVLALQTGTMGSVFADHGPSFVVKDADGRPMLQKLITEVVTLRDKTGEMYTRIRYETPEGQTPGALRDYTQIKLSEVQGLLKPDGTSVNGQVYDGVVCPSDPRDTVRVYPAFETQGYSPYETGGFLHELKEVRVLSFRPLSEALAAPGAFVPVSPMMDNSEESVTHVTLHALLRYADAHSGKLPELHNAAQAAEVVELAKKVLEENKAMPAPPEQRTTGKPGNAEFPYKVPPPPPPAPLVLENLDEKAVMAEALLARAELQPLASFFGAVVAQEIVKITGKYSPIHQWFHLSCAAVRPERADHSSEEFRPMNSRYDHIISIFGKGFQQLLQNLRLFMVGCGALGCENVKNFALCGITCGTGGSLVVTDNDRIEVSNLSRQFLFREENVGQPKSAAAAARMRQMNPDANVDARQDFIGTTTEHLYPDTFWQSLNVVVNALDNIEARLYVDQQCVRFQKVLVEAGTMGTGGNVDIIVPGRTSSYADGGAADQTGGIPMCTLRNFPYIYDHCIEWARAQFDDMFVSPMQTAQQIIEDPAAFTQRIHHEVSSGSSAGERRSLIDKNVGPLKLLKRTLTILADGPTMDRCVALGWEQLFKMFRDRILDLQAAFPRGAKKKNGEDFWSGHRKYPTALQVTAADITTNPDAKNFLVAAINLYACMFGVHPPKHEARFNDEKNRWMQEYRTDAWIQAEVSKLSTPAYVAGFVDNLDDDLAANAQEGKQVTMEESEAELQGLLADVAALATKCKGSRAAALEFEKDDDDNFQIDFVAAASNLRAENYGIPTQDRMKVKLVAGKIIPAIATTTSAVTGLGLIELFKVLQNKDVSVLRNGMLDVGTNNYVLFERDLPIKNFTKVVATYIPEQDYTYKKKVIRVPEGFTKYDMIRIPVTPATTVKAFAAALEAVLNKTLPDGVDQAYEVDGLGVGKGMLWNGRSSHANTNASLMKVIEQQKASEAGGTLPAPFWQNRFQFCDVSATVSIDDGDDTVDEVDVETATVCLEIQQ

[3] = target: AMP-activated protein kinase, AMPK (Homo sapiens) (UniProt P54646+O43741+P54619+Q9UGJ0+Q9Y478+Q13131+Q9UGI9); assay: AMP-dependent Kinase enzyme assay. An in vitro enzyme assay that detects ADP turnover that is directly proportional to AMPK activity. This uses naive AMPK that is activated during the assay with MK-8722; format: functional; details: 30 µM
[4] = target: Sialic acid-binding Ig-like lectin 9 (Homo sapiens) (UniProt Q9Y336); assay: Hs-Siglec9 ALPHAscreen SOP 20170721; details: 10 µM
Trypanosoma cruzi = assay: Trypanosoma cruzi phosphomannomutase and mannose-1-phosphate guanylyltransferase assay; format: functional; details: 10 µM
[5] = target: T2, Arginase-2, mitochondrial (Homo sapiens) (UniProt P78540); assay: in vitro enzyme assay to detect the production of urea directly proportional to the activity of Arginase II; format: functional; details: 33.3 µM; note: in the data most compounds retested in dose-response had high values
T2 sequence (whole entry): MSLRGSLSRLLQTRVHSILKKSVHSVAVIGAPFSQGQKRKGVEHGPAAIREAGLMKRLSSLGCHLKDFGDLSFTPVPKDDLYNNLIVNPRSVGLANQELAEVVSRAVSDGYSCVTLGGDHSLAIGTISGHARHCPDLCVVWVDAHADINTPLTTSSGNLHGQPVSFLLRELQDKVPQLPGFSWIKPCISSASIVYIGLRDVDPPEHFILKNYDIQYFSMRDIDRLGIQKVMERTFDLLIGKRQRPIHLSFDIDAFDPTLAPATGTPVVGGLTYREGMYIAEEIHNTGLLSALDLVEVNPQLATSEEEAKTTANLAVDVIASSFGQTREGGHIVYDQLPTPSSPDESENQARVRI

[6] = target: T3, Proteasome subunit beta (Trypanosoma cruzi) (UniProt O96673); assay: Trypanosoma cruzi proteasome chymotrypsin-like activity (TcProtChymo) assay.; note: in the data most compounds retested in dose-response had high values; format: functional; details: 9.37 µM
T3 sequence (whole entry): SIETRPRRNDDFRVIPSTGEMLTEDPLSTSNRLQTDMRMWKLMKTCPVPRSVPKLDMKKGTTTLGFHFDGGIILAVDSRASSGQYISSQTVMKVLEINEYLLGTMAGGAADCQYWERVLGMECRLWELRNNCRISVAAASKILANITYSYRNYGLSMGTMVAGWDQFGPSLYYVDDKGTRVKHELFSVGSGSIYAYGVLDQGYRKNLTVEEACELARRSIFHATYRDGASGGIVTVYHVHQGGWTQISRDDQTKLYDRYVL

Homo sapiens = species: Homo sapiens; assay: To identify inhibition of the IFN signalling (Jak-Stat) pathway via expression of an eGFP reporter gene under the control of an IFN-stimulated response element (ISRE) containing MxA promoter.; format: functional; details: 30 µM
[7] = target: T4, Tyrosyl-tRNA synthetase, putative (Trypanosoma cruzi (strain CL Brener)) (UniProt Q4DSP6); assay: Trypanosoma cruzi tyrosyl tRNA synthetase (TcYRS) _High Tyrosine SOP; format: functional; details: 30 µM; note: in the data most compounds retested in dose-response had high values
T4 sequence (whole entry): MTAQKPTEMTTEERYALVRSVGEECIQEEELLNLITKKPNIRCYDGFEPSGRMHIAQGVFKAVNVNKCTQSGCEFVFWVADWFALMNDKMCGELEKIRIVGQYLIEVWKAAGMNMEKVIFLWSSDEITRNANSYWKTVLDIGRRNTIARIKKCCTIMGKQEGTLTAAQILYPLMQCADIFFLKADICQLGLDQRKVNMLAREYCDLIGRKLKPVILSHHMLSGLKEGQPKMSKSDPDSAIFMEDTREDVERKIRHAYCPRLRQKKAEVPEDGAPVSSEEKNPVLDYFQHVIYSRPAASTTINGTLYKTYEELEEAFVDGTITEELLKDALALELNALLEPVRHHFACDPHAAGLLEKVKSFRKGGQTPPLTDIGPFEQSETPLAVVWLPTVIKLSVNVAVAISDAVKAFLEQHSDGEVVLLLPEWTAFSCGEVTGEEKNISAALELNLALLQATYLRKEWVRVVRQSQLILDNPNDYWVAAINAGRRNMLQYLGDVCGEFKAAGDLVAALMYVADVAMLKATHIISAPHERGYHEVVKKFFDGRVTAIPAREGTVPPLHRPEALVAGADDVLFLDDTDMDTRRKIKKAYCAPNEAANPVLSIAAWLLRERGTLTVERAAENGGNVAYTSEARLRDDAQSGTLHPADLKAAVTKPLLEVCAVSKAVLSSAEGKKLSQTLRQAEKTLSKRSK

[8] = target: T4, Tyrosyl-tRNA synthetase, putative (Trypanosoma cruzi (strain CL Brener)); assay: Trypanosoma cruzi tyrosyl tRNA synthetase (TcYRS) SOP; format: functional; details: 30 µM
[9] = target: Chromo domain-containing protein 1 (Saccharomyces cerevisiae (strain ATCC 204508 / S288c) (Baker's yeast)) (UniProt P32657); assay: ScCHD-1 Enzyme Inhibition Assay; format: functional; details: 30 µM; note: in the data most compounds retested in dose-response had high values
Chromo domain-containing protein 1 (Saccharomyces cerevisiae (strain ATCC 204508 / S288c) (Baker's yeast)), sequence (P32657 whole entry, the tested form may be a part): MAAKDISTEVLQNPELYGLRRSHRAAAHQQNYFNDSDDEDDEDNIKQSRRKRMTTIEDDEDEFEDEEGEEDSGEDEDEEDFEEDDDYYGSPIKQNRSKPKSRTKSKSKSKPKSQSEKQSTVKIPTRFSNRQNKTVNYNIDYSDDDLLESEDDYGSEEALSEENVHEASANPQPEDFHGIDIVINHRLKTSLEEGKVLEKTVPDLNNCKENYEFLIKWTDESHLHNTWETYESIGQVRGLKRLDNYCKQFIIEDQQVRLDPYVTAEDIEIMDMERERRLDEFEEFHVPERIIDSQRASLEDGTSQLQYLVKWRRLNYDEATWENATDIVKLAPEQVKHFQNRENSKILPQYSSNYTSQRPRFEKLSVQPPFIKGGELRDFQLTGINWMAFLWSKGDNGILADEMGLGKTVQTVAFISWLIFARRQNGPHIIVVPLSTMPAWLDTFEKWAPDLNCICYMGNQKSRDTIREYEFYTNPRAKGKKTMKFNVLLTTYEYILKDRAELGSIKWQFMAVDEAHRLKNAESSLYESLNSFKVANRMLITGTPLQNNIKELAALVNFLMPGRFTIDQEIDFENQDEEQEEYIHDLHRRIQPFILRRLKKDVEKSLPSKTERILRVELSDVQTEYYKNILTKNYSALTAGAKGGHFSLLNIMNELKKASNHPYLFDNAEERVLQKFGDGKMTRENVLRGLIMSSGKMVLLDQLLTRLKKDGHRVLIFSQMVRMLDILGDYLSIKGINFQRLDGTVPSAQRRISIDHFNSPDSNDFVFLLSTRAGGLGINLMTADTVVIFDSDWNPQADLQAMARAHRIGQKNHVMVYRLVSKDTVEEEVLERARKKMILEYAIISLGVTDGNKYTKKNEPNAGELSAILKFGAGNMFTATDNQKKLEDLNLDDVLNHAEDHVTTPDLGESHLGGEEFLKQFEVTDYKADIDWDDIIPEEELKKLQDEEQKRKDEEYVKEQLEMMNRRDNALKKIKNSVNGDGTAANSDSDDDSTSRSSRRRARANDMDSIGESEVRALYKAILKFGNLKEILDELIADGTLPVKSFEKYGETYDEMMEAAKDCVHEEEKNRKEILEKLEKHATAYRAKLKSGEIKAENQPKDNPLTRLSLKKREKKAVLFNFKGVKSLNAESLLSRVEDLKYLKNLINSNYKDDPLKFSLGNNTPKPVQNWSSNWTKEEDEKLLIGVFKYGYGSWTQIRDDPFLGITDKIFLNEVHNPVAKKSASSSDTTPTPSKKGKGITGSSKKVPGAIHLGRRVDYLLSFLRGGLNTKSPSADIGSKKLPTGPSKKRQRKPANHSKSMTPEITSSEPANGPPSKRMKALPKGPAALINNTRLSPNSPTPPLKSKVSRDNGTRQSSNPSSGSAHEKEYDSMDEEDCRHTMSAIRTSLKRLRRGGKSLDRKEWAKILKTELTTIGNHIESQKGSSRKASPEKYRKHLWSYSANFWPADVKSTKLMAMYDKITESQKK

Sialic acid-binding Ig-like lectin 9 (Homo sapiens), sequence (Q9Y336 whole entry): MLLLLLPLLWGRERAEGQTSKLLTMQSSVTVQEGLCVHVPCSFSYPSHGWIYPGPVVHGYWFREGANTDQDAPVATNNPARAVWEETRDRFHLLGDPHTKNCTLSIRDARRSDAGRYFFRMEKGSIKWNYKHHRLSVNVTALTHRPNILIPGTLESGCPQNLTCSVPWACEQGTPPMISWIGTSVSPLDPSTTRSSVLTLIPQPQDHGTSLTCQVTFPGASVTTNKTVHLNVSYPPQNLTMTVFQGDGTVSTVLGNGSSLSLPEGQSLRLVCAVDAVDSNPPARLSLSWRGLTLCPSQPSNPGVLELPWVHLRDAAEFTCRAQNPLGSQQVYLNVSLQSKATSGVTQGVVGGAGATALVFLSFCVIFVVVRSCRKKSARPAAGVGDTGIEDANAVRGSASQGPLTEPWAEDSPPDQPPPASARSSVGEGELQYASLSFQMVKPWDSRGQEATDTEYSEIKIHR
Protein translocase subunit SecA (Escherichia coli (strain K12)), sequence (P10408 whole entry): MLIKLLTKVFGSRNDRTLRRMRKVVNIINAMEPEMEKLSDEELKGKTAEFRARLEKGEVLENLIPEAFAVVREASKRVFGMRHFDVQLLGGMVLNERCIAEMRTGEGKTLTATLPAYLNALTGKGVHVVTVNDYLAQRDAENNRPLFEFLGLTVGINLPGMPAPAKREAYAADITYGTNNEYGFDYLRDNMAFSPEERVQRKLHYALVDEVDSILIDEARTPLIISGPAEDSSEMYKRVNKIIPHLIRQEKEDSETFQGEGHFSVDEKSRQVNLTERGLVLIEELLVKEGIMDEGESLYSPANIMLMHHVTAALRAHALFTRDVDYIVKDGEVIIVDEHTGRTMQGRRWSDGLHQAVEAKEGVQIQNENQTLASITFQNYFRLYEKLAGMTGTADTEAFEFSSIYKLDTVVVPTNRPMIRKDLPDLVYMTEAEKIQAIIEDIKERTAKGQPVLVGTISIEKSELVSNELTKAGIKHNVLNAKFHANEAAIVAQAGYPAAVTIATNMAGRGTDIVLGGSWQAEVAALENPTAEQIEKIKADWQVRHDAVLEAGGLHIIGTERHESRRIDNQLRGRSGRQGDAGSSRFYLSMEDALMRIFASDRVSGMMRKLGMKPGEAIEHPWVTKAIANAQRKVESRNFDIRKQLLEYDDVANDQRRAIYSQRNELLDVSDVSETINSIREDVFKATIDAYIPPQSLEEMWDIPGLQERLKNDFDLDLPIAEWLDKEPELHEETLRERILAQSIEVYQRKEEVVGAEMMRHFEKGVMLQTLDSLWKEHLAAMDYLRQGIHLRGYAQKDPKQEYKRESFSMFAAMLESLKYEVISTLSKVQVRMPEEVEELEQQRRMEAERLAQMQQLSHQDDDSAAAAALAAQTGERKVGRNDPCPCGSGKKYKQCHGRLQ

Structure (SMILES)	Percent Effect [1] [%]	Percent Effect [2] [%]	Percent Effect [3] [%]	Percent Effect [4] [%]	Percent Effect (Trypanosoma cruzi) [%]	Percent Effect [5] [%]	Percent Effect [6] [%]	Percent Effect (Homo sapiens) [%]	Percent Effect [7] [%]	Percent Effect [8] [%]	Percent Effect [9] [%]
Cc1ccc(C)c(OCCN2CCC(N3CCNC3=O)CC2)c1	-3.83	10.8	-16.9	6.39	-2.69	2.03	1.62	6.79	4.95	13.4	-0.537
Cn1c(CN2CCOCC2)nnc1C1CCN(C(=O)C2CCCC2)CC1	0.739	13.5	1.53	14.3	3.09	0.476	20.9	2.19	5.82	19.5	-4.58
CCC1CCCCN1C(=O)c1ccc2[nH]nnc2c1 (stereo not drawn)	0.483	0	-3.81	-0.908	-1.17	3.33	19.5	1.34	3.96	-11	-1.41
CCCNC(=O)c1cnc(N(C)C)nc1COC	-3.99	9.33	7.82	8.88	2.75	-2.99	8.69	13.2	1.06	10.3	-3.99
O=S(=O)(CCN1CCOC(Cn2cccn2)C1)C(F)(F)F (stereo not drawn)	-0.0845	24.1	13.4	-1.22	2.97	-1.5	18.4	30.2	8.33	12.7	61.7
COCc1nn(C(C)C)c2c1CCN(Cc1ccc(C)s1)C2	-2.06	2.74	-1.91	-1.63	0.198	5.99	7.62	1.17	2.08	3.7	-2.29
Cc1ncsc1CN1CC[C@H]2OCC[C@@]2(C(=O)NC(C)C)C1	-3.99	0	6.03	-6.45	-3.25	0.645	0.87	30.1	-1.06	-8.97	0.0917
COCCN1CCN(CCCS(=O)(=O)c2ccccc2)CC1C (stereo not drawn)	-1.14	-5.41	-5.83	0.945	6.22	0.554	4.13	-19.8	4.95	1.22	-0.0339
